What all share (experiment): NCI-60 one-dose screen, 48 h (100 = growth as untreated, 0 = no growth, -100 = all killed)
One assay concerns NCI-H23 lung. As to conditions: 10 µM unless noted.
In another assay the test system is NCI-H226 lung. As to conditions: 10 µM unless noted.
For the next assay, the system named is NCI-H322M lung. As to conditions: 10 µM unless noted.
The subject of a further assay is HOP-62 NSCLC. Particulars: 10 µM unless noted.
The next assay relates to HOP-92 NSCLC. Particulars: 10 µM unless noted.
A further assay relates to A549/ATCC NSCLC. Particulars: 10 µM unless noted.
For a further assay, the system named is 786-0 renal. As to conditions: 10 µM unless noted.
Another assay has as its system COLO 205 colon. Particulars: 10 µM unless noted.
The next assay concerns DU-145 prostate. Particulars: 10 µM unless noted.
In a further assay the test system is K-562 leukemia. Particulars: 10 µM unless noted.
A further assay concerns MALME-3M melanoma. As to conditions: 10 µM unless noted.
The subject of another assay is MDA-MB-231 breast. Particulars: 10 µM unless noted.
The subject of the next assay is RXF 393 renal. As to conditions: 10 µM unless noted.
Another assay relates to SF-268 CNS. As to conditions: 10 µM unless noted.
In the next assay the test system is SF-295 CNS. Particulars: 10 µM unless noted.
In the next assay the test system is SF-539 CNS. Particulars: 10 µM unless noted.
A further assay has as its system UACC-257 melanoma. As to conditions: 10 µM unless noted.
In another assay the test system is M14 melanoma. Particulars: 10 µM unless noted.
For a further assay, the system named is NCI-H522 lung. Particulars: 10 µM.

Molecules are shown by their SMILES. This is part of a sample that, as a whole, favours compounds with a hit. Of some 83,000 tested, about 20% had one in any assay.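 Cell lines were cultured in 96-well plates, exposed to a single compound concentration, and assessed for percent growth 48 hours later.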 A number with no mark means an inactive call. Calls of active or inactive are those of the source. The calls were made as follows: active = growth percent below 10; inactive = the rest.

As to `O=C1CSC(c2ccccc2O)N1c1nnc(Cn2ccnc2)o1` (stereo not given), the growth in the assay with NCI-H23 lung is 67.9%; in the assay with NCI-H226 lung, 91.4%; with NCI-H322M lung, 69.6%; in the assay with HOP-62 NSCLC, 67.2%; with HOP-92 NSCLC, 69.1%; with A549/ATCC NSCLC, 66.5%. The growth with 786-0 renal was 59.1%; with COLO 205 colon, 92.6%; with DU-145 prostate, 80.9%; in the assay on K-562 leukemia, 43.5%; with MALME-3M melanoma, 101%; with MDA-MB-231 breast, 61.6%. For the same compound, the growth in the assay on RXF 393 renal was 74.7%; in the assay on SF-268 CNS it was 55.7%; with SF-295 CNS, 20.7%; in the assay with SF-539 CNS, 55.6%; in the assay with UACC-257 melanoma, 78.7%; with M14 melanoma, 59.8%.
As for `COc1ccc(-c2ccc(O)c(C(=O)/C=C/c3cc(OC)c(OC)c(OC)c3)c2)cc1`, the growth in the assay on NCI-H23 lung is 72.7%; with NCI-H226 lung, 99.1%; in the assay with NCI-H322M lung it was 81.8%; in the assay on HOP-62 NSCLC, 103%; with HOP-92 NSCLC it was 56%; in the assay on A549/ATCC NSCLC it was 80.5%. Moreover, the growth in the assay on 786-0 renal is 99.4%; with COLO 205 colon, 83.7%; in the assay on DU-145 prostate it was 83.7%; with K-562 leukemia it was 56.5%; with MDA-MB-231 breast it was 85.6%; in the assay on RXF 393 renal, 94.5%. The growth with SF-268 CNS was 79.6%; in the assay on SF-295 CNS, 92.4%; with SF-539 CNS, 96.8%; with UACC-257 melanoma it was 86.6%; in the assay with M14 melanoma, 93.6%.
Regarding `COC(=O)[C@H]1[C@H]2C[C@@H]3c4[nH]c5cc(OC)ccc5c4CCN3C[C@H]2C[C@@H](OC(=O)/C=C/c2cc(OC)c(OC)c(OC)c2)[C@@H]1OC`, the growth in the assay with NCI-H23 lung is 93.5%; in the assay on NCI-H226 lung, 101%; in the assay with NCI-H322M lung it was 88.6%; in the assay with HOP-62 NSCLC, 61.6%; with HOP-92 NSCLC it was 60.5%; in the assay with A549/ATCC NSCLC it was 74.2%. For the same compound, the growth in the assay with 786-0 renal is 58.9%; in the assay on COLO 205 colon, 67.6%; in the assay on DU-145 prostate it was 40.8%; in the assay with K-562 leukemia, -2.87% (active); in the assay on MDA-MB-231 breast it was 65.1%; in the assay with RXF 393 renal it was 61%. The growth was 68.6% in the assay on SF-268 CNS; 14.6% in the assay on SF-295 CNS; 71.8% in the assay on SF-539 CNS; 85% in the assay with UACC-257 melanoma; 71.5% in the assay with M14 melanoma.
On to `COc1ccc([N+](=O)[O-])c(S(=O)(=O)c2ccc(Cl)cc2)n1`, for which the growth was 81.9% with NCI-H23 lung; 91.2% in the assay with NCI-H226 lung; 106% in the assay with NCI-H322M lung; 95.2% in the assay with HOP-62 NSCLC; 63.1% in the assay with HOP-92 NSCLC; 99.2% in the assay with A549/ATCC NSCLC. Besides, the growth in the assay on 786-0 renal is 70.1%; in the assay on COLO 205 colon, 25.2%; in the assay on DU-145 prostate it was 93.2%; in the assay on K-562 leukemia, 7.72% (active); with MALME-3M melanoma, 11.8%; with MDA-MB-231 breast, 68.1%. Moreover, the growth in the assay on SF-268 CNS was 92.4%; in the assay on SF-295 CNS, 95.3%; in the assay with SF-539 CNS, 82.8%; in the assay with UACC-257 melanoma, 94.9%; with M14 melanoma, 60.5%.
For `COc1ccc(-c2c3c(N)nc(-c4ccncc4)nc3nc3c2c(C)nn3-c2ccccc2)cc1`, the growth was 59.9% in the assay on NCI-H23 lung; 74% in the assay with NCI-H226 lung; 74.3% in the assay with NCI-H322M lung; 62.6% in the assay on HOP-62 NSCLC; 51.4% in the assay on HOP-92 NSCLC; 72.6% in the assay with 786-0 renal. The growth is 38.6% with COLO 205 colon; 82% with DU-145 prostate; 76% in the assay on MALME-3M melanoma; 67.6% with MDA-MB-231 breast; 69.4% in the assay with RXF 393 renal; 54% in the assay with SF-268 CNS. Further, the growth with SF-295 CNS is 58.7%; with SF-539 CNS, -40% (active); in the assay with M14 melanoma, 69.1%.
`C[C@]12CC[C@H](O)CC1=CC[C@@H]1[C@@H]2CC[C@]2(C)C(c3cccnc3)=CC[C@@H]12`: the growth is 68.3% in the assay on NCI-H23 lung; 58.5% with NCI-H226 lung; 84.1% with NCI-H322M lung; 81.1% in the assay on HOP-62 NSCLC; 72.3% in the assay on HOP-92 NSCLC; 35.7% in the assay with NCI-H522 lung. Also, the growth with 786-0 renal is 36.9%; with COLO 205 colon it was 95.1%; in the assay on DU-145 prostate it was 90.6%; in the assay with MALME-3M melanoma, 70.8%; with MDA-MB-231 breast it was 85.1%; in the assay on SF-268 CNS, 79.5%. Also, the growth with SF-295 CNS is 42%; in the assay on SF-539 CNS it was 31.8%; with M14 melanoma it was 71%.
For the compound `O=C1/C(=C/c2ccc(F)cc2)Cc2ccccc21`, the growth is 99.7% in the assay with NCI-H23 lung; 94.2% with NCI-H226 lung; 95.2% with NCI-H322M lung; 96.2% in the assay on HOP-62 NSCLC; 80.4% in the assay with HOP-92 NSCLC; 91.7% with A549/ATCC NSCLC. Besides, the growth in the assay on 786-0 renal was 96%; in the assay with COLO 205 colon, 115%; in the assay with DU-145 prostate, 104%; with K-562 leukemia, 110%; with MALME-3M melanoma, 107%; with MDA-MB-231 breast, 107%. For the same compound, the growth in the assay on RXF 393 renal is 99.6%; in the assay with SF-268 CNS, 110%; in the assay on SF-295 CNS, 90.8%; in the assay with SF-539 CNS, 107%; in the assay with M14 melanoma it was 103%.
`Cc1sc2nc3c4ccccc4c(NCCCN(C)C)nn3c(=O)c2c1C`: the growth is 60.9% in the assay with NCI-H23 lung; 42.8% with NCI-H226 lung; 83.1% in the assay on NCI-H322M lung; 61.7% with HOP-62 NSCLC; 29% in the assay with HOP-92 NSCLC; 15% in the assay on A549/ATCC NSCLC. Further, the growth is 55.7% in the assay on 786-0 renal; -57.4% (active) in the assay with COLO 205 colon; 41.5% with DU-145 prostate; -73.8% (active) in the assay with K-562 leukemia; -42.2% (active) in the assay on MALME-3M melanoma; -23.6% (active) in the assay with MDA-MB-231 breast. In addition, the growth in the assay on SF-268 CNS was 66.7%; in the assay on SF-295 CNS, 65.6%; with SF-539 CNS, 29%; with M14 melanoma, -95.6% (active).
On to `CC1=C([Se]CC(OC(=O)[C@@H](CSSC(C)(C)C)NC(=O)C(C)(C)C)C(=O)NCCCCCC(=O)OCc2ccccc2)C(=O)c2ccccc2C1=O` (stereo not given in full), for which the growth with NCI-H23 lung is -30.2% (active); in the assay with NCI-H226 lung, 3.19% (active); in the assay on NCI-H322M lung, -22.6% (active); with HOP-62 NSCLC, -95% (active); in the assay on HOP-92 NSCLC, -35.9% (active); in the assay on A549/ATCC NSCLC, 1.31% (active). Further, the growth was -55.6% (active) in the assay on 786-0 renal; 40.4% in the assay with COLO 205 colon; 13.3% with DU-145 prostate; 7.91% (active) in the assay with K-562 leukemia; -39.1% (active) in the assay on MALME-3M melanoma; -15.3% (active) in the assay with MDA-MB-231 breast. The growth with RXF 393 renal was -33.5% (active); in the assay with SF-268 CNS, 7.11% (active); in the assay on SF-295 CNS, -27.8% (active); in the assay with SF-539 CNS, -69.4% (active); in the assay on UACC-257 melanoma, -20.8% (active); with M14 melanoma, -32.5% (active).

For the origin of these results see PubChem BioAssay (NCI).
